This is an account of results in ChEMBL document CHEMBL4513216, “Probing the Open Global Health Chemical Diversity Library for Multistage-Active Starting Points for Next-Generation Antimalarials” (ACS Infect Dis, 2020).

Among all 65,000 compounds or so, about 2,100 (3.2%) showed an effect of 50% or more. The median lay at about -52%. The sample holds strong results, similar compounds and a random draw of the others, so the mix is not that of the screen.

The test system of the test is Plasmodium falciparum. The test is described as follows: Screen against P. falciparum Asexual Blood Stage (ABS), at 5uM. As to conditions: tested at 5 uM. The class given is functional, Dd2.
Turning to `Cc1nn(C)c(C)c1CN1CCNCC1`, the INHIBITION is recorded as -133.5%.

On to `Cc1nc2c(c(NCc3cc4ccccc4s3)n1)CCNCC2`, for which the INHIBITION was 89.2%.

As to `Cc1ccc(CNCc2cccc3cn[nH]c23)c(OC2CCOC2)c1` (stereo unspecified), the INHIBITION is reported as 78.7%. Under `COCCN1C[C@@H]2[C@@H](OC)CCN(S(=O)(=O)c3cccnc3)[C@@H]2C1` stands -22.8%; under `Cc1ccc(CC(=O)N2CCN(CC(C)O)CC2)cn1` (stereo unspecified), -89.8%. Take `Cc1ccc(-c2nc(CNC(C)CCO)[nH]c2-c2ccccn2)cc1` (stereo unspecified): the INHIBITION came out at 86%. Regarding `Fc1ccccc1Cn1c(C2CCNCC2)cc2cccnc21`, the INHIBITION came out at 88.7%. Then `Cc1ccc(C(=O)N2C[C@@H]3OCCN(C(C)C)[C@@H]3C2)cn1`, with -18.4%; and `O=C(c1cccnc1)N1CCO[C@@H]2CNC[C@@H]21`, with -20.6%; and `O=C1C[C@@H]2CC[C@H](CN1)N2C1CCSCC1`, with -19.5%. Under `c1cncc(O[C@H]2CC[C@H]3[C@H]2OCCN3C2CCCC2)c1` stands -36.8%; under `CN(CCc1ccccc1)Cc1c(C2CC2)[nH]c2ncccc12`, -22.1%.

Turning to `CN(C)C(=O)C1CCC2(CCNCC2)C1` (stereo unspecified), the INHIBITION is reported as -63%. Then `CS(=O)(=O)NCC1CCCN(Cc2ccccc2F)C1` (stereo unspecified), with 89.2%.

Take `C[C@@H]1C[C@@H]2CCN(Cc3ccncc3)C[C@H]2O1`: the INHIBITION is recorded as -17.4%.

As to `CC(C)CNC(=O)C1(Cc2ccccc2-c2cccs2)CCNC1` (stereo unspecified), the INHIBITION came out at 71.7%. Then `CC(C)OCCNC1(c2ccc(F)cc2)CCOCC1`, with 34.8%; and `CC[C@H]1CN2CC[C@H]1C[C@@H]2CNC(=O)c1ccco1`, with -29.4%; and `c1cc(CN2CCO[C@@H]3CNC[C@@H]32)co1`, with -38.2%.

Consider `Cc1cccnc1CN1CCC2(CC(Nc3ccncn3)C2)C1` (stereo unspecified), for which the INHIBITION is -21.6%. Take `c1ccc(CN2C[C@@H]3CCCO[C@@H]3[C@H](Nc3ccccn3)C2)nc1`: the INHIBITION is listed as 18.5%. Under `Cc1cccc(CN(Cc2ccc(C)o2)C2CC(C)(C)NC(C)(C)C2)n1` stands 77.4%; under `CC(Nc1nc(-c2ccccc2)nc2c1CCNCC2)c1cccnc1` (stereo unspecified), 90.9%. Under `Cc1cccnc1[C@H](C)Nc1nc(-c2cccnc2)nc2c1CNC2` stands 78%. Then `O=C(NC[C@]12COC[C@H]1CN(Cc1cccnc1)C2)c1ccsc1`, with 5.35%. For the compound `Cc1cccc(CN2C[C@@H](NC(=O)C3CC3)[C@H]3OCCC[C@H]32)n1`, the INHIBITION was -83.3%. Under `CNc1cc(C2CCCNC2)nc(C)n1` (stereo unspecified) stands -80.8%.

For the compound `Cc1cccc(CN2CCCCC23CCNC3)n1` (stereo unspecified), the INHIBITION is recorded as 25.4%. On to `Clc1ccc(C2(CNC3=NCCN3)CCCC2)cc1`, for which the INHIBITION worked out at 83.7%. Then `CN(Cc1nc2ccsc2c(=O)[nH]1)C[C@@H]1CCCN2CCCC[C@H]12`, with -20.7%; and `C[C@@H]1CN(Cc2ccco2)CCN1C(=O)Cc1ccccc1F`, with -154%; and `c1ccc(C2CN(C3CC3)CC3(CCN(Cc4cscn4)CC3)C2)cc1` (stereo unspecified), with 80.4%.

`O=C(c1cccnc1)N1CCN2C[C@H](Oc3cncnc3)C[C@H]2C1`: the INHIBITION is on record as -64.5%. Under `O=C(N[C@@H]1CN[C@@H]2CCCO[C@@H]21)c1cscn1` stands 14%.

`O=C(c1cccc(F)c1)N1C[C@H]2CN(Cc3ccccn3)C[C@H]2C1`: the INHIBITION is recorded as 0.82%.

Turning to `Cc1nc(CC(=O)N(C)C2CCCN(CCc3ccccc3)C2)cs1` (stereo unspecified), the INHIBITION came to -42.4%. Then `CC(C)NC(=O)N1CCOC2(CCCNC2)C1` (stereo unspecified), with -67.8%; and `CCN(CC)C[C@H]1CN2CC[C@H]1C[C@@H]2CNC(=O)c1ccco1`, with -97.7%; and `O=C(c1ccsc1)N1CCN2C[C@H](OCc3ccccn3)C[C@H]2C1`, with -131%. Consider `CN1CCCC1c1ccc(N2CCOCC2)cn1` (stereo unspecified), for which the INHIBITION was -144%. Under `CC(O)CN1CCC(CN(C)Cc2cc(F)cc3cccnc23)CC1` (stereo unspecified) stands 87.2%; under `Cc1nccn1CCCN1CCCC(c2ccccc2)C1` (stereo unspecified), 77.8%.

Regarding `N#Cc1ccc(N2CCC(OC3CCOCC3)CC2)cc1Cl`, the INHIBITION is -184%. Under `Cc1[nH]c(C2(N)CCCCC2)nc(=O)c1C` stands -60%; under `O=S1(=O)C[C@@H]2[C@H](C1)N(Cc1ncc[nH]1)CCN2Cc1cccnc1`, -89.75%; under `Cc1ccc(N2CC[C@@H]3CN(Cc4c[nH]cn4)C[C@@H]3C2)nn1`, -66.7%. Then `Cc1ccc(N2CCC3(CN(CCO)CCC3(F)F)C2)nn1` (stereo unspecified), with -59.8%. Under `c1ccc(CN2CCO[C@H]3[C@H](OCCN4CCCC4)CC[C@@H]32)nc1` stands 30%.

Consider `Cc1nnc([C@H]2CC[C@@H]3[C@@H](CCN3Cc3c(C)noc3C)O2)o1`, for which the INHIBITION is reported as -1.83%. Under `Cc1n[nH]c2c1C(c1ccc3c(c1)OCCO3)SCC(=O)N2` (stereo unspecified) stands 8.75%. Under `Cc1c(CNC2CCN(c3ccccc3OC(F)F)C2)cnn1C` (stereo unspecified) stands 71%.
